Bioassay records deposited in PubChem BioAssay by National Center for Advancing Translational Sciences (NCATS).
In the library only some 19% were active in any assay of this set; here they are far more common.
DT40 TDP1 CPT – growth inhibition of DT40 Tdp1-/-;hTDP1 cells with camptothecin (screen for TDP1 inhibitors). 420,000 compounds, 12% hits. chicken DT40 Tdp1-/-;hTDP1 cells + 20 nM CPT, ATP luminescence, 48 h. Potency, µM (titrated, usually from 46.2 µM), hits mostly inhibitors; also: nearly all actives have a fitted effect of over 55% in size
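Cell growth measured by CellTiter-Glo luminescence after a minimum 48 h, 37 C compound exposure with 20 nM CPT in Tdp1-knockout DT40 cells stably expressing hTDP1, seeded 400/well; qHTS titration format.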
HT1080 IDH1KD tx – toxicity to HT-1080 IDH1 knockdown cells (counter line) | HT-1080 IDH1 knockdown viability, ATP luminescence, 48 h | Potency, µM (titrated, usually from 46.1 µM), most hits filed as cytotoxic | 360,000 compounds, 2% hits | AID 686971
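Assay cells: HT-1080 with IDH1 knockdown, 750 per well, RPMI/5% FBS. Exposure: 48 h at 37 °C following 2 h pre-incubation. Read: CellTiter-Glo luminescence; fitted concentration-response, curve class assigned.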
ELG1 DNA repair – inhibitors of ELG1-dependent DNA repair in HEK293T cells | HEK293T ELG1-luciferase reporter, luminescence, 16 h; DNA damage induced by 5-fluorouridine | Potency, µM (titrated, usually from 46.1 µM), hits mostly inhibitors | 330,000 compounds, 2.3% hits; also: nearly all actives have a fitted effect of over 55% in size
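HEK293T cells expressing luciferase-tagged ELG1 (2,000/well) received 5-Fluorouridine plus compound or DMSO for 16 hr at 37 °C. Luciferase was read by ONE-Glo luminescence after 30 min at room temperature.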
TDP1 cell noCPT – qHTS for Inhibitors of human tyrosyl-DNA phosphodiesterase 1 (TDP1): qHTS in cells in absence of CPT; DT40 Tdp1-/- hTDP1 cells, no CPT, ATP luminescence, 48 h; Potency, µM (titrated, usually from 46.2 µM), usual class: inhibitors; 420,000 compounds, 15% hits; AID 686978, 2013; also: nearly all actives have a fitted effect of over 55% in size
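Growth of hTDP1-complemented DT40 Tdp1-knockout cells is measured by ATP luminescence after at least 48 hr compound exposure at 37 °C, with DMSO substituting for the 20 nM CPT used in the parallel screen.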
HT1080NT lethal – kills 2HG-producing HT-1080-NT fibrosarcoma cells | HT-1080-NT fibrosarcoma viability, CellTiter-Glo ATP luminescence, 48 h | Potency, µM (doses to about 46.1 µM), hits mostly cytotoxic | 360,000 compounds, 1.6% hits | AID 686970;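 also: NT is the 2HG producing partner of a matched IDH1 knockdown line; nearly all actives have a fitted effect of over 55% in size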
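HT-1080-NT fibrosarcoma cells (2HG-overproducing), 750 cells/well in RPMI with 5% FBS, dosed after 2 h and incubated 48 h at 37C. CellTiter-Glo luminescence normalized to DMSO and no-cell wells; concentration-response curves fitted and classed.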
IL1B secr inh – inflammasome signaling inhibition, IL-1 beta readout; 360,000 compounds, 4.7% hits; THP-1 LPS/ATP IL-1B secretion, AlphaLISA, 16 h; hits give low values; AID 743279; activity change, % at 57.5 µM; in the data active = activity change below about -50%; inconclusive = mostly about -30% to -49%
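THP-1 cells pretreated 1 hr with compounds (up to 57.5 uM final), then stimulated with LPS (250 ng/mL final) plus ATP (1.25 mM final); secreted IL-1B measured by AlphaLISA after 16 hr, decreased signal indicating inhibition.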
Hits are given with their value; 0 = inactive; ? = inconclusive; - = not tested or not shown; [ ] = dose if it differs, or a comment. Unless noted, calls follow the shape of the dose curve; as a rule, active = well fitted curve in the direction sought with a large enough effect; inconclusive = small, poorly fitted or top-dose-only effect, or another doubt; inactive = no such curve, though single readings can be large; an effect the other way counts as inactive or inconclusive.

SMILES	DT40 TDP1 CPT	HT1080 IDH1KD tx	ELG1 DNA repair	TDP1 cell noCPT	HT1080NT lethal	IL1B secr inh
COc1ccc(S(=O)(=O)N2CCc3cc(OC)c(OC)cc3C2)cc1	?	0	0	0	0	0
Cc1ccc(S(=O)(=O)N2CCOCC2)cc1NC(=O)Cn1nc(C)c([N+](=O)[O-])c1C	0	0	0	0	0	0
Cc1ccc(CNS(=O)(=O)c2cc(C(=O)Nc3ccc(C(C)C)cc3)ccc2F)cc1	0	-	-	0	-	-
Cc1ccc(NC(=O)c2ccc(C(C)(C)C)cc2)cc1-n1cnnn1	?	0	0	29µM	0	0
CC[C@H](C)[C@H](NC(=O)[C@H](CCCN=C(N)N)NC(=O)[C@H](CCCN=C(N)N)NC(=O)[C@H](CC(C)C)NC(=O)[C@H](Cc1ccccc1)NC(=O)CNC(=O)CN)C(=O)N[C@@H](CCCN=C(N)N)C(=O)N1CCC[C@H]1C(=O)N[C@@H](CCCCN)C(=O)N[C@@H](CC(C)C)C(=O)N[C@@H](CCCCN)C(=O)O	0[4.12 µM]	-	-	0[4.12 µM]	-	-
Cc1ccc(CN2CCN(Cc3ccc(O)cc3)CC2CCO)o1 (stereo not drawn)	0	0	0	0	0	0
c1ccc(COC2COC3C(OCc4ccccc4)COC23)cc1 (stereo not drawn)	0	0	-	0	0	0
COc1ccc(Oc2ncc3nc(-c4cc(F)cc(F)c4)c(=O)n(C)c3n2)cc1	0	-	-	0	-	-
CCCN(CCC)CCCNC(=O)C1CCN(c2nc3ccc(CC)cc3s2)CC1	5.8µM	-	-	5.2µM	-	-
CCCN1CCC(=O)N([C@H](COc2ccccc2)c2ccccc2)CC1	?	0	?	21µM	0	0
CC(C)CCSc1nc(N2CCOCC2)c2c(c1C#N)CC(C)(C)OC2	?	?	12µM	?	?	0
Cc1c(C(=O)Nc2ccc(OC(F)(F)F)cc2)sc2nc3n(c(=O)c12)CCC3	?	0	?	?	0	0
O=C(NC1CCCCC1)C(CCc1ccccc1)N1CCc2ccccc2C1 (stereo not drawn)	20.6µM	?	-	20.6µM	?	0
COc1ccc(OC)c(CCNC(=O)CS(=O)(=O)Cc2nc(-c3ccc(C)cc3)oc2C)c1	?	0	?	?	0	0
C[C@@H]1CCCCO[C@H](CN(C)S(=O)(=O)c2ccc(F)cc2)[C@@H](C)CN([C@H](C)CO)C(=O)c2cc(NC(=O)Nc3ccc(C(F)(F)F)cc3)ccc2O1	9.2µM	0	-	8.2µM	0	0
Cc1ccc(C)c2nc(Cl)c(C3NC(=O)c4ccccc4N3)cc12 (stereo not drawn)	?	?	?	16µM	?	0
CC(C)Cn1c(N)c(C(=O)CSc2nncs2)c(=O)n(C)c1=O	?	0	?	?	0[9.24 µM]	0
COc1cccc(NC(=S)N(CCc2c(C)[nH]c3ccccc23)Cc2cccs2)c1	?	?	?	16µM	0	0
COc1ccc(Cl)cc1C(=O)NCC(c1ccc(N(C)C)cc1)N1CCOCC1 (stereo not drawn)	?	-	-	16µM	-	-
O=C(COC(=O)CC12CC3CC(CC(C3)C1)C2)Nc1cccnc1Cl	?	0	?	0	0	0
CCOc1ccc(CNC(=O)C(C)n2ccc3cc(S(=O)(=O)N4CCCC4)ccc32)cc1 (stereo not drawn)	?	0	0	21µM	?	0
c1ccc2c(c1)CC1(CCCCC1)n1nnnc1-2	15µM	0	0	23µM	0	0
CCCCC1C2C(=O)N(c3ccc(C)cc3)C(=O)C2ON1c1ccccc1 (stereo not drawn)	0	0	?	0	0	0
CCCCNc1c(-c2ccc(SC(C)CC)cc2)nc2ccccn12 (stereo not drawn)	13µM	?	?	16.4µM	?	0
CCN(CC)C(=O)c1cn(-c2cccc(OC)c2)c(=O)c2ccccc12	0	0	0	0	0	0
SMILES	DT40 TDP1 CPT	HT1080 IDH1KD tx	ELG1 DNA repair	TDP1 cell noCPT	HT1080NT lethal	IL1B secr inh
Cc1cc(C)c2sc(N(CCCN(C)C)C(=O)c3ccc(S(=O)(=O)N4CCc5ccccc5C4)cc3)nc2c1	-	-	13µM	-	-	-
Cn1ccsc1=NC(=O)c1cc(S(=O)(=O)N2CCOCC2)ccc1F	0	0	0	0	0	0
O=C(Nc1ccc(Br)cc1)c1ccc(F)c(S(=O)(=O)N2CCc3ccccc32)c1	23µM	-	-	21µM	-	-
COC(=O)Cc1[nH]n(-c2nc3ccccc3s2)c(=O)c1C(C)=Nc1ccc(C)cc1	0	0	0	?	0	0
Cc1nn(-c2ccc(N3CCCCC3)nn2)c(C)c1CCC(=O)Nc1cccc(F)c1	?	0	?	21µM	0	0
CC(NC(=O)CN(Cc1ccccc1)S(=O)(=O)c1ccccc1)c1cccnc1 (stereo not drawn)	0	0	0	0	0	0
O=C(CSC1=Nc2ccccc2C2=NC(c3ccccc3)C(=O)N12)NC1CCCCC1 (stereo not drawn)	0	0	0	0	0	0
NC(=S)NNc1cccc2cccnc12	6.51µM	?	0	11.6µM	?	0
